A structure can be active in one record and inactive in another. The source made the active and inactive calls. The calls were made as follows: active = hit-call score of the fitted dose curve at least 0.9, where 1 is the maximum; inactive = score below 0.9.
assay: APR_HepG2_p53Act_1hr: Apredica 1-hour HepG2 Assay for p53 Activation (AID 2282671); settings: high-content imaging, actives raise or lower the signal
Method: APR_HepG2_1hr is a cell-based, multiplexed-readout assay that uses HepG2, a human liver cell line, with measurements taken at 1 hour after chemical dosing in a 384-well plate.APR_HepG2_p53Act_1hr is one of 10 assay component(s) measured or calculated from the APR_HepG2_1hr assay. It is designed to make measurements of dna content, a form of viability reporter, as detected with fluorescence intensity signals by HCS Fluorescent Imaging technology.Data from the assay component APR_HepG2_p53Act_1hr was analyzed into 1 assay endpoint. This assay endpoint, APR_HepG2_p53Act_1hr, was analyzed with bidirectional fitting relative to DMSO as the negative control and baseline of activity. Using a type of viability reporter, measures of protein for gain or loss-of-signal activity can be used to understand the signaling at the pathway-level as they relate to the gene TP53. Furthermore, this assay endpoint can be referred to as a primary readout, because this assay has produced multiple assay endpoints where this one serves a signaling function. To generalize the intended target to other relatable targets, this assay endpoint is annotated to the dna binding intended target family, where the subfamily is tumor suppressor.
Cells were treated with dimethyl sulfoxide (DMSO) as a solvent control at a final concentration of 0.5% v/v or with compounds in DMSO with a resulting final DMSO concentration of 0.5% v/v. Compound treatment was done at concentrations of 0.39, 0.78, 1.56, 3.12, 6.24, 12.5, 25, 50, 100, and 200 uM in duplicate on each plate. Cells were treated with compounds for 1, 24, or 72 hr. Carbonyl […] m-chloro-phenylhydrazone (CCCP) and taxol were used as positive controls for mitochondrial function and cytoskeletal stability, respectively; DMSO served as the negative control for this experiment. Cells were fixed by the direct addition of 50 uL formaldehyde in Hank's Balanced Salt Solution (HBSS) to a final concentration of 3.7%. After incubation in the fixation medium for 30 min at room temperature (293-298 K), cells were rinsed twice with HBSS and treated with cell permeabilization buffer (16 uL of 0.5% Triton X-100) for 10 min at room temperature (293-298 K) before labeling. For mitochondrial membrane potential and mitochondrial measurements, pre-fixed cells were incubated with 50 uL of MitoTracker Red CMXRos (Invitrogen) at a concentration of 250 nM for 30 min before fixation. In the remaining cases, post-fixed cells were labeled by incubation with a multiplexed mixture of primary antibodies in HBSS for 60 min at room temperature (293-298 K) to detect immunoreactivity of c-Jun (1:500), phospho-histone H3 (1:100), phospho-histone H2A.x (1:200), p53 (1:400), alpha-tubulin (1:200) and Hoechst 33342 (2 ug/mL). Cells were labeled for multiplexed imaging on two separate plates: a) Hoechst 33342, MitoTracker Red, phospho-histone H3, and alpha-tubulin, and b) Hoechst 33342, phospho-histone H2A.x, and c-Jun. A final rinse with HBSS (50 uL) was performed before analysis. The primary and secondary antibodies for the proteins were phospho-histone H3 (rabbit anti-phospho-histone H3 and FITC-donkey anti-rabbit IgG), phospho-histone H2A.x (mouse anti-phospho-histone H2A.x and FITC-donkey anti-mouse IgG), c-Jun (rabbit anti-phospho-c-Jun and Cy3-donkey anti-rabbit IgG), p53 (sheep anti-p53 and Cy5-donkey anti-sheep IgG), alpha-tubulin (mouse anti-alpha-tubulin and Cy5-donkey anti-mouse IgG). These antibodies are available as the CellCiphr HepG2 assay kit (Millipore).Digital images of each well were captured using a Cellomics ArrayScan VTI (Thermo Scientific Cellomics) (0.8 NA objective, 0.63x optical coupler, and XF-93 filter set) at 20x magnification. The images were acquired using the autofocus feature of the ArrayScan instrument, which entails the following steps. First, the camera focuses on channel 1 (Hoechst 33342), where nuclei are identified. Second, a Z offset of 1 um is used for capturing mitochondria (MitoTracker Red). […]

Row | SMILES | outcome | AC50
1 | Fc1ccc(Oc2ccnc3cc(Cl)cc(Cl)c23)cc1 | inactive | 
2 | COP(=S)(OC)Oc1nc(Cl)c(Cl)cc1Cl | inactive | 
3 | CNC(=O)ON=CC(C)(C)SC | inactive | 
4 | COc1nc(C)nc(NC(=O)NS(=O)(=O)c2ccccc2CCC(F)(F)F)n1 | inactive | 
5 | O=C(O)COc1nc(Cl)c(Cl)cc1Cl | inactive | 
6 | COC(=O)C=C(C)OP(=O)(OC)OC | inactive | 
7 | OC(c1ccc(Cl)cc1)(c1cncnc1)c1ccccc1Cl (stereo not given) | inactive | 
8 | CCCCNC(=O)n1c(NC(=O)OC)nc2ccccc21 | inactive | 
9 | CCCCNC(=O)OCC#CI | inactive | 54.5 µM (active)
10 | COC(=O)C(C)Oc1ccc(Oc2ccc(Cl)cc2Cl)cc1 (stereo not given) | inactive | 
11 | Oc1ccccc1-c1ccccc1 | inactive | 
12 | COC(=O)N(OC)c1ccccc1COc1ccn(-c2ccc(Cl)cc2)n1 | inactive | 
13 | N#CC(CCc1ccc(Cl)cc1)(Cn1cncn1)c1ccccc1 (stereo not given) | inactive | 
14 | CC(C)C1(C)N=C(c2nc3ccccc3cc2C(=O)O)NC1=O (stereo not given) | inactive | 
15 | CC(C)Oc1cc(-n2nc(C(C)(C)C)oc2=O)c(Cl)cc1Cl | inactive | 
16 | CCCCC(CC)COC(=O)c1ccccc1C(=O)OCC(CC)CCCC (stereo not given) | inactive | 
17 | COC(=O)c1ccccc1C(=O)OC | inactive | 
18 | C=CCC1=C(C)C(OC(=O)C2C(C=C(C)C)C2(C)C)CC1=O (stereo not given) | inactive | 
19 | COc1nc(NC(C)C)nc(NC(C)C)n1 | inactive | 
20 | COc1ccc(C(c2ccc(OC)cc2)C(Cl)(Cl)Cl)cc1 | inactive | 

Row | SMILES | outcome | AC50
21 | CCOC(=O)CC(SP(=S)(OC)OC)C(=O)OCC (stereo not given) | inactive | 
22 | CCc1nn(C)c(C(=O)NCc2ccc(C(C)(C)C)cc2)c1Cl | inactive | 
23 | COP(N)(=O)SC (stereo not given) | inactive | 
24 | N#Cc1nn(-c2c(Cl)cc(C(F)(F)F)cc2Cl)c(N)c1S(=O)C(F)(F)F (stereo not given) | inactive | 
25 | COc1cnc(OC)n2nc(NS(=O)(=O)c3c(OCC(F)F)cccc3C(F)(F)F)nc12 | inactive | 
26 | CC1COC(Cn2cncn2)(c2ccc(Oc3ccc(Cl)cc3)cc2Cl)O1 (stereo not given) | inactive | 
27 | CON(C)C(=O)Nc1ccc(Cl)c(Cl)c1 | inactive | 
28 | CS/C(C)=N/OC(=O)N(C)SN(C)C(=O)O/N=C(\C)SC | inactive | 
29 | COc1nc(C)nc(NC(=O)NS(=O)(=O)c2ccccc2Cl)n1 | inactive | 
30 | CNC(=S)S | inactive | 
31 | Cc1ccc(-c2c(Cl)nc(C#N)n2S(=O)(=O)N(C)C)cc1 | inactive | 
32 | CC(C)(C)c1ccc(CSc2cnn(C(C)(C)C)c(=O)c2Cl)cc1 | inactive | 
33 | CCOP(=S)(OCC)SCn1c(=O)oc2cc(Cl)ccc21 | inactive | 
34 | C=CC1(C)OC(=O)N(c2cc(Cl)cc(Cl)c2)C1=O (stereo not given) | inactive | 
35 | O=C(Nc1ccccc1)Nc1ccnc(Cl)c1 | inactive | 
36 | O=C(O)c1nc(Cl)ccc1Cl | inactive | 
37 | CCNc1nc(Cl)nc(NC(C)C)n1 | inactive | 
38 | C=CCC1=C(C)[C@@H](OC(=O)[C@@H]2[C@@H](C=C(C)C)C2(C)C)CC1=O | inactive | 
39 | CCOC(=O)C(Cl)Cc1cc(-n2nc(C)n(C(F)F)c2=O)c(F)cc1Cl (stereo not given) | inactive | 
